The target of assay [1] is Estrogen receptor beta (Homo sapiens) (UniProt Q92731). The assay is described as follows: OT_ER_ERbERb_1440: Odyssey Thera (OT) 24-hour HEK293T Protein-Complementation Assay for Estrogen Receptor-beta/-beta Homodimer (AID 2283380).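 Note: scored as signal increase over DMSO baseline for both agonists and antagonists.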 The essentials:
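HEK293T cells stably expressing ER beta LBD (aa 310-547) homodimer fragment-complementation reporter, dosed 24 h. Cells formaldehyde-fixed, Draq5-stained; gain in nuclear (agonist) or nuclear plus cytoplasmic (antagonist) fluorescence versus DMSO read by laser scanning cytometry.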

Assay [2] addresses Estrogen receptor (Homo sapiens) (UniProt P03372). Briefly: OT_ERa_GFPERaERE_0480: Odyssey Thera (OT) 8-hour HeLa Transcription Induction Assay for Estrogen Receptor (AID 2283381; active = hit-call score of the fitted dose curve at least 0.9, where 1 is the maximum; inactive = score below 0.9). In outline:
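HeLa cells dosed with compound and imaged by fluorescence microscopy at 8 h; GFP induction from an ERE reporter quantified by high-content image analysis and fitted as gain of signal against DMSO baseline.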

Assay [3] has the same target. The assay is described as follows: OT_ERa_GFPERaERE_0120: Odyssey Thera (OT) 2-hour HeLa Transcription Induction Assay for Estrogen Receptor (AID 2283382). The essentials:
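HeLa cells were dosed with test chemical and read 2 hours later for GFP-ERα/ERE-linked fluorescent protein induction by fluorescence microscopy. Gain-of-signal was fitted relative to DMSO baseline, quantified by high content image analysis.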

Assay [4] addresses Bile acid receptor (Homo sapiens) (UniProt Q96RI1). The assay is described as follows: OT_FXR_FXRSRC1_0480: Odyssey Thera (OT) 8-hour HEK293T Protein-Complementation Assay for Farnesoid X receptor/SRC-1 Co-activator (AID 2283383). In outline: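 HEK293T cells expressing FXR and SRC-1 fused to reporter fragments were dosed with compound for 8 h; fluorescence from the reconstituted reporter marked co-activator recruitment. Gain of signal was fitted against the DMSO baseline.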

Assay [5] shares this target. Briefly: OT_FXR_FXRSRC1_1440: Odyssey Thera (OT) 24-hour HEK293T Protein-Complementation Assay for Farnesoid X receptor/SRC-1 Co-activator (AID 2283384). The essentials:
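HEK293T cells were dosed with compound and read 24 h later by fluorescence intensity from protein-fragment complementation reporting FXR/SRC-1 co-activator interaction. Gain of signal was fitted relative to DMSO negative control as baseline.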

The target in assay [6] is Retinoic acid receptor RXR-alpha (Homo sapiens) (UniProt P19793). Briefly: OT_NURR1_NURR1RXRa_1440: Odyssey Thera (OT) 24-hour HEK293T Protein Complementation Assay for Nurr1/retinoid X receptor (RXR) (AID 2283386). The essentials:
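HEK293T cells were dosed with compound and read 24 h later by fluorescence intensity in a protein-fragment complementation format, where Nurr1–RXRα interaction reconstitutes a split reporter. Activity was fitted as gain of signal relative to DMSO baseline.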

Assay [7] is described as follows: CEETOX_H295R_OHPREG: CeeTox H295R High-throughput Steroidogenesis Assay for OH-Pregnenolone (OHPREG) (AID 2283434; active = hit-call score of the fitted dose curve at least 0.9, where 1 is the maximum; inactive = score below 0.9). As to conditions: actives raise or lower the signal. In outline:
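H295R cells pre-stimulated 48 h with 10 uM forskolin, then exposed 48 h to chemical in 0.1% DMSO. 17alpha-hydroxypregnenolone in medium quantified by MTBE extraction and HPLC-MS/MS; bidirectional fit versus DMSO, viability checked by MTT.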

Assay [8] in a line: CEETOX_H295R_OHPROG: CeeTox H295R High-throughput Steroidogenesis Assay for OH-Progesterone (OHPROG) (AID 2283435; active = hit-call score of the fitted dose curve at least 0.9, where 1 is the maximum; inactive = score below 0.9). As to conditions: actives raise or lower the signal. The essentials: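 H295R human adrenal cells were prestimulated 48 h with 10 uM forskolin, then exposed 48 h to test chemical (0.1% DMSO final). 17alpha-hydroxyprogesterone in medium was measured by HPLC-MS/MS after MTBE extraction; bidirectional fitting vs DMSO.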

A short description of assay [9]: CEETOX_H295R_CORTIC: CeeTox H295R High-throughput Steroidogenesis Assay for Corticosterone (CORTIC) (AID 2283437; active = hit-call score of the fitted dose curve at least 0.9, where 1 is the maximum; inactive = score below 0.9;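 note: corticosterone secreted into medium quantified by mass spectrometry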). As to conditions: actives raise or lower the signal. In outline: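 H295R adrenal cells prestimulated 48 hours with 10 uM forskolin, then exposed 48 hours to chemical in 0.1% DMSO. Corticosterone in medium measured by HPLC-MS/MS after MTBE extraction; MTT viability in the same wells; bidirectional fit versus DMSO.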

Assay [10] can be described thus: CEETOX_H295R_CORTISOL: CeeTox H295R High-throughput Steroidogenesis Assay for Cortisol (AID 2283438; active = hit-call score of the fitted dose curve at least 0.9, where 1 is the maximum; inactive = score below 0.9;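 note: cortisol secreted into medium quantified by LC-MS/MS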). As to conditions: actives raise or lower the signal. In outline:
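H295R human adrenal cells were prestimulated 48 h with 10 uM forskolin, then exposed 48 h to test chemical (0.1% DMSO final). Medium cortisol was quantified by HPLC-MS/MS after MTBE extraction; bidirectional fitting relative to DMSO baseline.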

Assay [11] can be described thus: CEETOX_H295R_DOC: CeeTox H295R High-throughput Steroidogenesis Assay for DOC (AID 2283439; active = hit-call score of the fitted dose curve at least 0.9, where 1 is the maximum; inactive = score below 0.9). As to conditions: actives raise or lower the signal. In outline: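 H295R adrenal cells prestimulated 48 h with 10 uM forskolin, then exposed 48 h to test chemical (0.1% DMSO final). Medium 11-deoxycorticosterone extracted with MTBE, quantified by HPLC-MS/MS; bidirectional fit versus DMSO baseline; MTT viability in same wells.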

A short description of assay [12]: CEETOX_H295R_ESTRADIOL: CeeTox H295R High-throughput Steroidogenesis Assay for Estradiol (AID 2283440; active = hit-call score of the fitted dose curve at least 0.9, where 1 is the maximum; inactive = score below 0.9;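 note: estradiol secreted into medium quantified by LC-MS/MS after dansyl derivatisation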). As to conditions: actives raise or lower the signal. The essentials:
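H295R adrenocortical cells were prestimulated with 10 uM forskolin for 48 h, then exposed to test chemical in 0.1% DMSO for 48 h. Medium estradiol was extracted with MTBE, dansyl-derivatized and quantified by HPLC-MS/MS; bidirectional fit versus DMSO.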

Assay [13] in a line: CEETOX_H295R_ESTRONE: CeeTox H295R High-throughput Steroidogenesis Assay for Estrone (AID 2283441; active = hit-call score of the fitted dose curve at least 0.9, where 1 is the maximum; inactive = score below 0.9;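 note: estrone secreted into medium measured by LC-MS/MS after dansyl derivatization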). The note with it: actives raise or lower the signal. The essentials: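 H295R cells; 48 h forskolin (10 uM) prestimulation; 48 h compound exposure, 0.1% DMSO final. Medium estrone: MTBE extraction, dansyl derivatization, HPLC-MS/MS. Bidirectional fit vs DMSO.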
For assay [14], the target named is Agonist Androgen Response Element (ARE), AR (gene 367) (UniProt P10275). Briefly: OT_AR_ARELUC_AG_1440: Odyssey Thera (OT) 24-hour CHO-K1 Luciferase Assay for Agonist Androgen Response Element (ARE) (AID 2283379). In outline: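 CHO-K1 cells carrying an ARE-driven luciferase reporter were exposed to compounds for 24 h. Luminescence was then read after adding a D-luciferin/ATP mix, and activity was scored as a gain in signal over DMSO vehicle.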

For assay [15], the target named is Peroxisome proliferator-activated receptor gamma (Homo sapiens) (UniProt P37231). The assay is described as follows: OT_PPARg_PPARgSRC1_1440: Odyssey Thera (OT) 24-hour Protein-Complementation Assay for Peroxisome Proliferator-activated Receptor Gamma/ SRC-1 Co-activator (AID 2283388). In outline:
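HEK293T cells transiently transfected with PPARg and SRC-1 fused via (Gly4Ser)2 linker to split Venus YFP fragments (IFP1/IFP2) were dosed 24 h; fixed, Draq5-stained, imaged at 488/635 nm; nuclear/cytoplasmic fluorescence ratio scored versus DMSO baseline, gain-of-signal.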

The target of assay [16] is mouse Estrogen Receptor alpha (Era), Esr1 (gene 13982) (UniProt P19785). The assay is described as follows: NVS_NR_mERa: NovaScreen (NVS) Nuclear Receptor Binding Assay for mouse Estrogen Receptor alpha (Era) (AID 2283378).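 Note: hit means loss of bound radioligand signal relative to DMSO.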 The essentials:
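Cell-free radioligand binding with extracted mouse Era protein; competitive displacement of radiolabelled ligand, read by filter-based scintillation counting 18 hours after dosing. Loss of signal versus DMSO baseline taken as binding; single screening concentration 25 uM, actives followed in concentration series.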

For assay [17], the target named is Peroxisome proliferator-activated receptor gamma (Homo sapiens) (UniProt P37231). Briefly: OT_PPARg_PPARgSRC1_0480: Odyssey Thera (OT) 8-hour Protein-Complementation Assay for Peroxisome Proliferator-activated Receptor Gamma / SRC-1 Co-activator (AID 2283387). The essentials:
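HEK293T transiently transfected with PPARg and SRC-1 fused to Venus YFP fragments, compounds 8 h at 37C. Fixed, Draq5-stained cells imaged; nuclear/cytoplasmic 488 nm fluorescence ratio over at least 350 cells per image; gain fitted versus DMSO.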

Records with an inconclusive call do not appear. Calls of active or inactive are those of the source. Rule for the calls, unless noted: active = hit-call score of the fitted dose curve at least 0.9, where 1 is the maximum; inconclusive = response in the unintended direction; inactive = score below 0.9.

Sequence of Estrogen receptor (Homo sapiens) (P03372 whole entry, looked up): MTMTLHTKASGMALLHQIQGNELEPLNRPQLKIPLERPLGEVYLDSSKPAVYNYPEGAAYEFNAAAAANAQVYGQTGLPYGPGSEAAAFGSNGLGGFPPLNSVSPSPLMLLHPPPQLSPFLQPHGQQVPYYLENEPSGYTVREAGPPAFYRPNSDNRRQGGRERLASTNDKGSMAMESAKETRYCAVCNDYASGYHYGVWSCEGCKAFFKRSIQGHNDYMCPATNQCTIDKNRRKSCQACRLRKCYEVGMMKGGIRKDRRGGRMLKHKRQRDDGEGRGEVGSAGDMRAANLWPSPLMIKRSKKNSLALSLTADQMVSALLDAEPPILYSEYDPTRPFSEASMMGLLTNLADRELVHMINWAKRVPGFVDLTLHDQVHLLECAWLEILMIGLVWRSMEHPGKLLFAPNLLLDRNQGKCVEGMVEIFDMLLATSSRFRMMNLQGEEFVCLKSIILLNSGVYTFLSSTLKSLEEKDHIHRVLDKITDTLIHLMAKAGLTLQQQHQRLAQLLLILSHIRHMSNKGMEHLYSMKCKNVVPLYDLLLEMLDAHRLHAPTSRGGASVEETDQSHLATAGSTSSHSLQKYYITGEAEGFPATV
Sequence of Estrogen receptor beta (Homo sapiens) (Q92731 whole entry, looked up, the tested form may be a part): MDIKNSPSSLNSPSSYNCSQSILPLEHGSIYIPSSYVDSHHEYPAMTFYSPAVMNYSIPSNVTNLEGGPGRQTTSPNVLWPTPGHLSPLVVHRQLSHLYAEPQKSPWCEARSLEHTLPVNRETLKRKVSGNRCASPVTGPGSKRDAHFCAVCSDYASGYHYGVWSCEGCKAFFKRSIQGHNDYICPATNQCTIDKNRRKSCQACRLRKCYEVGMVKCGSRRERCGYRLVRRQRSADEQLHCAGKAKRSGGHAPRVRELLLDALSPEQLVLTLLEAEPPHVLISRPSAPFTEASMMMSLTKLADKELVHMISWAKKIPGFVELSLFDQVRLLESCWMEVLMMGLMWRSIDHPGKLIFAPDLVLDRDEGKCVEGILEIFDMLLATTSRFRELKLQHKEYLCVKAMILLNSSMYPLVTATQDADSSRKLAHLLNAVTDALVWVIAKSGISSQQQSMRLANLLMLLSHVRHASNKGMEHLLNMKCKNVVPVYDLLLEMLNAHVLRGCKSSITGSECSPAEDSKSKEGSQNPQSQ
Sequence of Retinoic acid receptor RXR-alpha (Homo sapiens) (P19793 whole entry, looked up, the tested form may be a part): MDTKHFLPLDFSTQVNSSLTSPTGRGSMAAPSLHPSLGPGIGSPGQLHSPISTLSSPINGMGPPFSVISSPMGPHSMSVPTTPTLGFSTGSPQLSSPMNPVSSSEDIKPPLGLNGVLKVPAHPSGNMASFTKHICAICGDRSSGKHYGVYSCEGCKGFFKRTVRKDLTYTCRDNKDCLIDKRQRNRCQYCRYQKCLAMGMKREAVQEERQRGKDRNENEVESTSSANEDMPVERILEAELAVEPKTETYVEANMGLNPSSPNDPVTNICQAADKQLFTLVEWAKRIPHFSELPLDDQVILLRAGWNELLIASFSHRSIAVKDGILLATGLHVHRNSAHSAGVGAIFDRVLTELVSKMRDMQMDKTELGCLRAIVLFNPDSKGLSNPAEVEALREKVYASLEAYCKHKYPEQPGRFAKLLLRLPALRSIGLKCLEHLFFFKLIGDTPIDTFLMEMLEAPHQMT
Sequence of Bile acid receptor (Homo sapiens) (Q96RI1 whole entry, looked up, the tested form may be a part): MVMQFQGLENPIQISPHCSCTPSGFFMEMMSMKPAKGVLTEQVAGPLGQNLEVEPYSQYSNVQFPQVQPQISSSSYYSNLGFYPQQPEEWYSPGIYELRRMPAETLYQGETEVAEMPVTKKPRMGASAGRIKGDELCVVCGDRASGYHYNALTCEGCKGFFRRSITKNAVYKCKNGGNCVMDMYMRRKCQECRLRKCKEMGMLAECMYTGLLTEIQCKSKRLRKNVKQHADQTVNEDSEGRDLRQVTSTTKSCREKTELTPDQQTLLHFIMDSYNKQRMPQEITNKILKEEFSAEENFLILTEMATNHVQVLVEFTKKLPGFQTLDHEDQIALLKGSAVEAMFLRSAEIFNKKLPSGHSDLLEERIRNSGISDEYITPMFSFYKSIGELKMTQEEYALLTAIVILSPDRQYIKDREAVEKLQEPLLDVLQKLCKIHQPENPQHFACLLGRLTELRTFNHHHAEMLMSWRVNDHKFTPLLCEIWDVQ
Sequence of mouse Estrogen Receptor alpha (Era), Esr1 (gene 13982) (P19785 whole entry, looked up): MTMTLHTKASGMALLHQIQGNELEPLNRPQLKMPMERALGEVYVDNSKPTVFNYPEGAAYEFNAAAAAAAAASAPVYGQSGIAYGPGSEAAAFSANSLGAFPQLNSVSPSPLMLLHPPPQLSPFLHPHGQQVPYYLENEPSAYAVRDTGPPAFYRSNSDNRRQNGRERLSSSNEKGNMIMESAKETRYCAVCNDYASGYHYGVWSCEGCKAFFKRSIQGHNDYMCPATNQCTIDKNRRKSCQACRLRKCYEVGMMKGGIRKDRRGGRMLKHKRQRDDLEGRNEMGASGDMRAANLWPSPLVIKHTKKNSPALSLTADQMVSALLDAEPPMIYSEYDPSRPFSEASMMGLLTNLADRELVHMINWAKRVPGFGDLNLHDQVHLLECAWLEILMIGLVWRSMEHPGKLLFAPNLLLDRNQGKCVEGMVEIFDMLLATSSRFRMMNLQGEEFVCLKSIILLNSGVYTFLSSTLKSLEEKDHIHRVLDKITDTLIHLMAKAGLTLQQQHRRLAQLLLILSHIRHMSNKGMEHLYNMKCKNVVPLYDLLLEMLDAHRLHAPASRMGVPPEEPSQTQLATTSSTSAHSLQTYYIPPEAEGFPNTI
Sequence of Peroxisome proliferator-activated receptor gamma (Homo sapiens) (P37231 whole entry, looked up, the tested form may be a part): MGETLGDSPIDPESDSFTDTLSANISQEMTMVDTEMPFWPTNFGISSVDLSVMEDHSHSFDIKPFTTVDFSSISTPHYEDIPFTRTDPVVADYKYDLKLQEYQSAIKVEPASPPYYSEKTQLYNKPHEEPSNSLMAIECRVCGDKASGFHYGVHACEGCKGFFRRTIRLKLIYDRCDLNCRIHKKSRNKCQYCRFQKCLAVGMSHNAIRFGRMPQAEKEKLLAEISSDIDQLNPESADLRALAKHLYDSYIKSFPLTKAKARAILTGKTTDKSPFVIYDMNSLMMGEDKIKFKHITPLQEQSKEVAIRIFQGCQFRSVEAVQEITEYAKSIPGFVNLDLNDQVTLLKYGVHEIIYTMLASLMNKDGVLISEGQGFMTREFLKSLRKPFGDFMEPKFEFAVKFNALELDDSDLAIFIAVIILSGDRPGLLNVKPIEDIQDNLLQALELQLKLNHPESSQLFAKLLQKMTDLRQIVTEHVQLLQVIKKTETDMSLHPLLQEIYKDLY
Sequence of Agonist Androgen Response Element (ARE), AR (gene 367) (P10275 whole entry, looked up): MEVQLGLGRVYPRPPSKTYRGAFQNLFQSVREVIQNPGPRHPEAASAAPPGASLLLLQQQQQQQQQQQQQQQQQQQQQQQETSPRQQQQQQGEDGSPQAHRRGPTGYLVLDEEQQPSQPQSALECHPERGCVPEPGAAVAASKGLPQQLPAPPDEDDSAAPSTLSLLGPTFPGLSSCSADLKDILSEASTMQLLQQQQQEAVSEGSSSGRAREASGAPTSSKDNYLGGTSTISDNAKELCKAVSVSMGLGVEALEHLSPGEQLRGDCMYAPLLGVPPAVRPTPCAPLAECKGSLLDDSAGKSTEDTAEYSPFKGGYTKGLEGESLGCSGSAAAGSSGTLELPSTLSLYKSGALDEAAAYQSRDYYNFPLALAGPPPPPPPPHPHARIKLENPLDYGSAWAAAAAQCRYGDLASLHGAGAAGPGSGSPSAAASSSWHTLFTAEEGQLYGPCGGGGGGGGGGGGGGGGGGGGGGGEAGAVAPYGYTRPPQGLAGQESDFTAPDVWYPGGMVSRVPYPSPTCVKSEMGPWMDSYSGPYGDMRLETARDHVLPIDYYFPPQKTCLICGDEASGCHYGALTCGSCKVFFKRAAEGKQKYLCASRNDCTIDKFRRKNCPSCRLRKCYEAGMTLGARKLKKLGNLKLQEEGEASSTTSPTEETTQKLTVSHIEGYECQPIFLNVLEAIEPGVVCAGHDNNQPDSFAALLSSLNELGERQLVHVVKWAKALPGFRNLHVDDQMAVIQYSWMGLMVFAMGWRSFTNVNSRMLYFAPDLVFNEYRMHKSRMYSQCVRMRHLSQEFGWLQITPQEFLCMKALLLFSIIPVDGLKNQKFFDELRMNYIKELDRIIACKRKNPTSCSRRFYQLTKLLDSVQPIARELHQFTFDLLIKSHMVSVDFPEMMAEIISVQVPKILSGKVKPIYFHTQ

By AC50 is commonly meant the concentration at which the activity in the assay is half-maximal. Take `CC(C)=CC1C(C(=O)OCc2cccc(Oc3ccccc3)c2)C1(C)C` (stereo unspecified): the compound was called inactive in assay [1], in assay [2], in [3], in assay [4], in assay [6] and in [9]. The compound was called inactive in [10], in assay [11], in assay [12] and in assay [13]. The half-maximal activity concentration (AC50) was 12.3 µM (active) in assay [5], 25.7 µM (active) in assay [7] and 26.9 µM (active) in assay [8].

`Cc1cc(Cl)ccc1OCCCC(=O)O`: the result in assay [14], in [1], in [4], in assay [5], in [6] and in assay [15] was inactive.

For the compound `CCN(CCO)CCO`, the compound was classed as inactive in assay [1], in assay [2], in [3], in assay [6] and in assay [15].

Regarding `O=C1c2ccccc2C(=O)C1C(=O)C(c1ccccc1)c1ccc(Cl)cc1` (stereo unspecified), the half-maximal activity concentration (AC50) was 1.12 µM (active) in [16], 73.2 µM (active) in [6] and 69.3 µM (active) in assay [15]. Moreover, the compound was called inactive in assay [14], in [2], in assay [3] and in assay [17].

As to `N#CCC#N`, the call in assay [14], in assay [1], in [2], in assay [3] and in assay [15] was inactive.

Regarding `CC(C)(C)c1cc([N+](=O)[O-])cc(C(C)(C)C)c1O`, the compound was classed as inactive in assay [16], in [7], in assay [8], in [12] and in [13].

Turning to `O=[N+]([O-])c1ccc(Cl)c([N+](=O)[O-])c1`, the compound was called inactive in [14] and in assay [15]. The AC50 in [2] is 8.64 µM (active).

Turning to `O=C(O)COc1ccc(Cl)cc1`, the result in assay [1], in [2], in assay [3] and in [15] was inactive.

For the compound `CC(O)(CS(=O)(=O)c1ccc(F)cc1)C(=O)Nc1ccc(C#N)c(C(F)(F)F)c1` (stereo unspecified), the AC50 is 0.026 µM (active) in assay [16], 1.75 µM (active) in assay [1] and 12.8 µM (active) in assay [2]. Further, the call in [3], in [6], in assay [17] and in assay [15] was inactive.

`O=C(NC(=O)c1c(F)cccc1F)Nc1cc(Cl)c(Oc2ncc(C(F)(F)F)cc2Cl)c(Cl)c1`: the compound was classed as inactive in assay [16].

On to `CCOc1ccc(N)cc1`, for which the call in [1], in [2], in [3] and in assay [6] was inactive. For the same compound, the concentration at half-maximal activity (AC50) in assay [5] is 46.8 µM (active).

As to `CC(=Cc1ccccc1)[N+](=O)[O-]`, the compound was called inactive in assay [16], in assay [14], in [1] and in assay [15]. Moreover, the AC50 was 16.6 µM (active) in [2] and 19.8 µM (active) in assay [3].

Take `COCCl`: the AC50 in assay [14] was 1.22 µM (active). The call in assay [1], in assay [4], in assay [5] and in assay [15] was inactive.

Take `CNC(=O)O/N=C/C(C)(C)S(C)(=O)=O`: in assay [14], the concentration at half-maximal activity (AC50) is 0.623 µM (active). In addition, the result in [1], in assay [2], in assay [3], in [6], in assay [17] and in assay [15] was inactive.

`O=S(=O)(Oc1ccc(Cl)cc1)c1ccc(Cl)cc1`: the compound was called inactive in assay [16].

On to `CC(C)N(C(=O)CCl)c1ccccc1`, for which the AC50 in assay [16] is 6.48 µM (active). Moreover, the outcome in [14], in [1], in assay [2], in [3] and in [15] was inactive.

On to `CN(C)C(=S)S`, for which the outcome in [1] and in assay [6] was inactive.

For `Nc1ccc(N)cc1`, in assay [1], the AC50 was 12.4 µM (active). Also, the compound was classed as inactive in assay [5], in assay [6], in assay [15], in assay [7] and in assay [8].

`Oc1c(Cl)cc(Cl)cc1Cl`: the outcome in [1] and in [7] was inactive. The AC50 in assay [8] is 66.5 µM (active).

For the compound `CN(N=O)C(N)=O`, the compound was called inactive in assay [1] and in [15].

Turning to `N#CS`, the call in assay [6] and in assay [15] was inactive.

`CCC[CH2][Sn]([CH2]CCC)([CH2]CCC)[CH2]CCC`: the call in [1] and in assay [15] was inactive. For the same compound, the half-maximal activity concentration (AC50) in [5] was 11.8 µM (active).

Take `OC(Cc1ccccc1Cl)(Cn1cncn1)C1(Cl)CC1` (stereo unspecified): the AC50 in [7] is 1.37 µM (active); in assay [9] it was 6.94 µM (active); in assay [10], 6.05 µM (active); in assay [12], 3.86 µM (active); in [13], 7.74 µM (active). Moreover, the outcome in assay [8] and in assay [11] was inactive.

(Values after PubChem BioAssay (EPA / NIEHS).)
